Data on 16 molecules can be found in ChEMBL document CHEMBL1157539, “Thousands of chemical starting points for antimalarial lead identification” (Nature, 2010).

For orientation: Inhibition means the percentage by which the read-out fell short of the control.

This experiment deals with HepG2. Description: GSK_TCMDC: Percent inhibition of human HepG2 cell line. Test compounds present at 10uM. The experiment is classed as functional.
Molecule `CC(C)(C)Oc1ccc(NC(=O)c2ccccc2O)cc1` registered an Inhibition of 4%.
`Cc1cccc(C(=O)NC(NC(=S)Nc2ccc([N+](=O)[O-])cc2)C(Cl)(Cl)Cl)c1` (stereo unspecified): the Inhibition is reported as 14%.
In the case of `N=C(N)NC(=O)Nc1cc(Cl)c(F)c(Cl)c1`, the Inhibition is recorded as 22%.
In turn, `COc1ccc(-c2cc3nc4c(c(NCCCn5ccnc5)n3n2)CCCC4)cc1` yielded an Inhibition of 5%.
As to `CC(=NNC(=N)N)c1ccc2c(ccc3ccccc32)c1.Cl`, the Inhibition is on record as 47%.
`CCCN1CCC=C(c2cccc(Nc3nccc(Nc4cc(OC)ccc4C)n3)c2)C1.Cl` had an Inhibition of 15%.
In turn, `Nc1nc(N)c2c(Cc3ccc(Br)cc3)cccc2n1` registered an Inhibition of 28%.
Then `CCC(C)NS(=O)(=O)c1ccc2nc(Nc3ccc(C)c(Cl)c3)n([C@H](C)C(C)(C)C)c2c1` (stereo partly specified), with 8%; and `CCOc1ccc(C(C)NC(=O)Nc2ccccc2)cc1OCC` (stereo unspecified), with 14%.
Turning to `COc1ccccc1C1CC(c2ccc(C)cc2)=NN1C(=O)c1ccccc1` (stereo unspecified), the Inhibition turned out to be 37%.
The result for `CC(C)(CNC(=O)[C@@H]1CCCCN1)c1nc(-c2ccc(Cl)c(O)c2)c(-c2ccncc2)[nH]1.Cl` reads 0%; that for `O=C(/C=C/c1ccc([N+](=O)[O-])cc1)N1CCC(NS(=O)(=O)c2ccc(Br)cc2)CC1`, 0%.
`COc1cc2c(cc1COc1ccccc1)CCN1Cc3cc(OC)c(OC)cc3CC21` (stereo unspecified) had an Inhibition of 0%.
Then `O=C(/C=C/c1ccc(Cl)c(Cl)c1)NCCCCCN1CCCN(C(=O)Nc2ccc(Cl)c(Cl)c2)CC1`, with 55%; and `COc1cc(Cc2cnc(N)nc2N)cc(OCCCCCC(N)=O)c1OC`, with 0%; and `N#Cc1ccc2c(c1)CCN(CCCn1c(-c3ccc4ccccc4c3)nc3ccncc31)CC2`, with 38%.
